Assay results: PubChem BioAssay AID2284202 (EPA ToxCast)
The source made the active and inactive calls. Rule for the calls: active = hit-call score of the fitted dose curve at least 0.9, where 1 is the maximum; inactive = score below 0.9.

Each molecule was assayed against human Dopamine Transporter (DAT), SLC6A3 (gene 6531) (UniProt Q01959) (assay: ERF_FR_TR_hSLC6A3: Eurofins (ERF) Radioligand Binding LeadHunter Assay for human Dopamine Transporter (DAT) Antagonism, conducted at France lab site).
Method: ERF_FR_TR_hSLC6A3 is a biochemical, single-readout assay that uses extracted gene-proteins in a cell-free assay. Measurements were taken 2 hour after chemical dosing in a 96-well plate. See DAT Human Dopamine Transporter Binding (Antagonist Radioligand) Assay, Cerep.ERF_FR_TR_hSLC6A3 is an assay component calculated from the ERF_FR_TR_hSLC6A3 assay. It is designed to measure radioligand binding using a type of binding reporter as detected by scintillation counting with radiometry technology.Data from the assay component ERF_FR_TR_hSLC6A3 was analyzed at the assay endpoint, ERF_FR_TR_hSLC6A3, in the positive analysis fitting direction relative to DMSO as the negative control and baseline of activity. Using a type of binding reporter, loss-of-signal activity can be used to understand changes in binding as they relate to gene SLC6A3. To generalize the intended target to other relatable targets, this assay endpoint is annotated to the transporter intended target family, where the subfamily is SLC6 / Monoamine.
Human cells are incubated for 120 minutes at 4C with [3H]BTCP (4 nM) ligand and BTCP as control inhibitor. Test Sample Requirements: Minimum for 1) Screen: 60 ul of 10 mM stock -OR- 1 mg (pre-weighed) for 10 uM final testing. 2) Dose Response: 90 ul of 10 mM stock -OR- 1 mg (pre-weighed) for a top concentration at 10 uM.

Sequence of human Dopamine Transporter (DAT), SLC6A3 (gene 6531) (Q01959 whole entry, looked up): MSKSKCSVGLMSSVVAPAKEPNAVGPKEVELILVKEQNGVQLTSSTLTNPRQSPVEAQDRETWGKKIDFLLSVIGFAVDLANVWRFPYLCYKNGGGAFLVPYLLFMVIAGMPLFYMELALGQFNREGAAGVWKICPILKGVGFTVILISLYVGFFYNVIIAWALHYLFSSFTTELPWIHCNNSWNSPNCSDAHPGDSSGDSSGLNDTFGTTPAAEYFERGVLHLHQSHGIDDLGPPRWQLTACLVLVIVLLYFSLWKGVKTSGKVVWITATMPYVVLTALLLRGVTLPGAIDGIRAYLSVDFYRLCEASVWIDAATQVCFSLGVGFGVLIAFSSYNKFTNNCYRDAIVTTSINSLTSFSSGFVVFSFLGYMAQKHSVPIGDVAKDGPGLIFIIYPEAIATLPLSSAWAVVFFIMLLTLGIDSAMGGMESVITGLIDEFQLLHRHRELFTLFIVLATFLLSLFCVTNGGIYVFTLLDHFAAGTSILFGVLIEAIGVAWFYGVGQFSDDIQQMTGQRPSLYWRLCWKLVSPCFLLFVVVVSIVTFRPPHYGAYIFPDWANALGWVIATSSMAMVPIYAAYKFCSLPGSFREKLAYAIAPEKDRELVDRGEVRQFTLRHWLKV

Row | SMILES | AC50
1 | COc1cc(CCC(=O)CC(=O)CCc2ccc(O)c(OC)c2)ccc1O | 2970 nM (active)
2 | O=C(/C=C/c1ccc(O)cc1)CC(=O)/C=C/c1ccc(O)cc1 | 2890 nM (active)
